High-throughput results as filed in PubChem BioAssay.
AHR activator: human AHR activation. AHR-responsive luciferase reporter cells, luminescence. activation, % at 5 µM. actives 2.5% (n = 320,000). AID 2796; in the data active = activation above about 47%
Target sequence (P35869 whole entry, looked up): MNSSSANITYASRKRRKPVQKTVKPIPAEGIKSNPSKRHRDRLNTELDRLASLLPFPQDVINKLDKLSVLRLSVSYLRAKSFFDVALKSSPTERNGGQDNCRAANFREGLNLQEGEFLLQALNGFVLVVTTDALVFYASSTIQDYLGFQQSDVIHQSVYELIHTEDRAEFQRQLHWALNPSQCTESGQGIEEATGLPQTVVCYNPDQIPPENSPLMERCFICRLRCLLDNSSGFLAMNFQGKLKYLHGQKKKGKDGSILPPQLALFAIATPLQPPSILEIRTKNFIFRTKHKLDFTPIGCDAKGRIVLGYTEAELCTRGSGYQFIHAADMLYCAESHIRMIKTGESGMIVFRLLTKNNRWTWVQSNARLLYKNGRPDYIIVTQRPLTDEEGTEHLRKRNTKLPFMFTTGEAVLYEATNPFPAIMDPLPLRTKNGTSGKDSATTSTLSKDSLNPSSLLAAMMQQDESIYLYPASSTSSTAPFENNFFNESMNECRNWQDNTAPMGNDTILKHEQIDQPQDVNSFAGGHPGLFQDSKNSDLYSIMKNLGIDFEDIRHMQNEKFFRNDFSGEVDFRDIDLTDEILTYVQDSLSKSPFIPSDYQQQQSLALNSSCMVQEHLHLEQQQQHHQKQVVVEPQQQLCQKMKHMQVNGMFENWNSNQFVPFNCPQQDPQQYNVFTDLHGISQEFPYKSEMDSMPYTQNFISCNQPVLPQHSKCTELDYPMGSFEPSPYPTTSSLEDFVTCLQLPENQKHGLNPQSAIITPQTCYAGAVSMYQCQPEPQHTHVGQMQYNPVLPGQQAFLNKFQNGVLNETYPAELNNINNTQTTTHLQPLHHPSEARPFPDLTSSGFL
sPLA2-III inh: Inhibits HGIII-sPLA2 liposome hydrolysis, primary screen; Q9NZ20; QFRET BODIPY PC-A2 liposome hydrolysis, fluorescence; inhibition, % at 12.2 µM; actives 0.56% (n = 370,000);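 active = inhibition above mean plus 3 SD of compounds lying within the high and low control bounds, cut at about 19% in these data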
CR mimetic SO: lowers age-related superoxide in aged yeast cells; superoxide response (% of plate mean), % at 10 µM; actives 0.18% (n = 330,000); AID 2690; S. cerevisiae aged cells, superoxide DHE fluorescence; hits give low values;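 active = superoxide response under a set limit, about three screen SD below normal, cut at about 65% in these data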;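 also: yeast aged for seven days with compound at 30 °C before DHE staining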
HIF act: HIF pathway transcriptional activation; U2OS HRE-luciferase reporter, luminescence; normalized: DMSO 0%, desferrioxamine 100%; activation, % at 7.5 µM (by protocol); actives 0.32% (n = 300,000); AID 1910;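 active = mean activation of at least 10% of the iron chelator positive control signal, with at least half of replicates also reaching 10%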
PLCg1 inh: inhibitors of human phospholipase C gamma1. P19174. purified PLC-gamma1, fluorogenic substrate, fluorescence. inhibition, % at 12.2 µM. actives 0.84% (n = 370,000); in the data active = inhibition above about 9.5%
PLC-beta3 inh: blocks human PLC-beta3 enzyme activity; Q01970; Purified PLC-beta3, fluorogenic substrate, fluorescence; inhibition, % at 12.2 µM; actives 0.18% (n = 370,000); in the data active = inhibition above about 11%
hGIII sPLA2 conf: human GIII-sPLA2 inhibition, confirmation | recombinant hGIII-sPLA2, BODIPY PC-A2 QFRET fluorescence | inhibition, % at 12.2 µM | AID 743280 | actives 34% (n = 2,000) | shares compounds with sPLA2-III inh;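 active = mean inhibition across triplicates above the hit cutoff set in the earlier primary screen, cut at about 19% in these data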
BODIPY interf: 535nm fluorescence interference, HGIII-sPLA2 counter-screen | shares compounds with sPLA2-III inh | BODIPY FL product fluorescence interference, QFRET | inhibition, % at 12.2 µM | actives 8.5% (n = 2,000);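 active = average inhibition above the solvent-only control mean plus 3 SD, cut at about 6% in these data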
535nm interf DR: interferes with 535nm fluorescence in dose response counter-screen; IC50, µM; shares compounds with sPLA2-III inh; AID 743455; BODIPY FL product fluorescence interference, cell-free; 240 tested, under 10 active;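 active = IC50 at or below 10 µM; inactive = IC50 above 10 µM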
A number is an active result; – = inactive; · = not tested or not shown. Shown are actives, neighbours in structure and some others; about 3.9% of the full set was active somewhere.

SMILES | AHR activator | sPLA2-III inh | CR mimetic SO | HIF act | PLCg1 inh | PLC-beta3 inh | hGIII sPLA2 conf | BODIPY interf | others
COc1ccc(S(=O)(=O)N2CCC(C(=O)N[C@H](C(=O)NC3CCCC3)C(C)C)CC2)cc1 | – | – | – | – | – | – | · | ·
O=C(CSc1nnc(-c2ccccc2)n1-c1ccc(Cl)cc1)NNC(=S)Nc1ccccc1 | – | 26.2 | – | – | – | – | 38.5 | – | 535nm interf DR=–
S=C(NCc1ccco1)NCC(c1ccco1)N1CCCCC1 (stereo not given) | – | 23 | – | – | – | – | 27 | –
c1csc(CCNc2ncnc3sc4c(c23)CCC4)c1 | – | – | – | – | – | – | · | ·
CCc1nnc(NC(=O)c2ccc(S(=O)(=O)N(CC)Cc3ccccc3)cc2)o1 | – | – | – | – | – | – | · | ·
CC(C)(C)NC(=O)C(=O)NN=C1CCCCCC1 | – | – | – | – | – | – | · | ·
O=C(NCc1ccc(Cl)cc1)C(=O)NCC(c1ccco1)N1CCOCC1 (stereo not given) | – | 20 | – | – | – | – | – | –
CCCn1c(C(C)C)n[nH]c1=S | – | 26 | – | – | – | – | – | –
CSCCC(NC(=O)c1ccc([N+](=O)[O-])cc1Cl)C(=O)OCC(=O)C12CC3CC(CC(C3)C1)C2 (stereo not given) | – | – | – | – | – | – | · | ·
CC(C)(C)c1ccc(OCCCCCCN2CCNCC2)cc1 | – | 23 | – | – | – | – | – | –
Cc1nnc(SCC(=O)Nc2sc3c(c2C#N)CCCCC3)n1N | – | – | – | – | – | – | · | ·
COc1ccc(C(=O)CCC(=O)Nc2cccc(Cl)c2)cc1 | – | – | – | – | – | – | · | ·
Cc1cc(NC(=O)c2c(-c3c(Cl)cccc3Cl)noc2C)n(C)n1 | – | – | – | – | – | – | · | ·
Cc1cccc2sc(NNC(=O)c3cc(-c4cccs4)nc4ccccc34)nc12 | – | 50 | – | – | – | – | 49 | 8.8
COc1ccc(C(=O)CSc2nnc(-c3cccs3)o2)cc1OC | · | – | · | · | – | – | · | ·
CCOC(=O)c1cc(CC)sc1/N=C/C1=C(O)CC(C)(C)CC1=O | – | 23 | – | – | – | – | – | –
C=CCn1c(-c2csc3c2CCC(C)C3)n[nH]c1=S (stereo not given) | – | 20.8 | – | – | – | – | 19.9 | –
CC(C)CNC(=O)CN(C)S(=O)(=O)c1ccc(F)cc1 | – | 22 | – | – | – | – | – | –
Cc1c(C(c2ccc(Br)cc2)c2c(C)n(C)n(-c3ccccc3)c2=O)c(=O)n(-c2ccccc2)n1C | – | – | – | – | – | – | · | ·
Cn1ccc2c(-c3ccccc3F)cc3c(c21)C1CCC3C1 (stereo not given) | · | – | · | · | – | – | · | ·
Cn1ncc2c(Nc3ccc(O)cc3)nc(Cl)nc21 | – | – | – | – | – | – | · | ·
CCN(CC)C(=O)C12C(=O)Oc3ccccc3C1C2(C)C(=O)c1ccc(F)cc1 (stereo not given) | – | 20 | – | · | – | – | – | –
Cc1cc(=O)[nH]c(NN=Cc2cc(Br)ccc2O)n1 | · | – | · | · | – | – | · | ·
O=C(Nc1ccc(F)cc1)c1ccc(=O)[nH]n1 | – | – | – | – | – | – | · | ·
O=C(NCC1CCCO1)C(=O)NCC(c1ccco1)N1CCN(c2ccc(F)cc2)CC1 (stereo not given) | – | 21 | – | – | – | – | – | –
SMILES | AHR activator | sPLA2-III inh | CR mimetic SO | HIF act | PLCg1 inh | PLC-beta3 inh | hGIII sPLA2 conf | BODIPY interf | others
COC(=O)c1ccc2nc(C3CCCCC3)c(Cc3ccccc3OC)n2c1 | · | – | · | · | – | – | · | ·
C=CCc1cc(Cl)ccc1OCCCNC(C)C | – | 22.6 | – | – | – | – | – | –
CC(=O)NN1C(=O)/C(=C2/Sc3ccc(Cl)cc3N2C)SC1=S | – | 20 | – | – | – | – | – | –
O=C(O)C1CC=CCC1C(=O)N1CCN(c2nc(-c3ccccc3Cl)c3cc(Br)ccc3n2)CC1 (stereo not given) | – | 24 | – | · | – | – | – | –
COc1ccc2c(c1)c[n+](C)c1c3cc(OC)c(OC)cc3ccc21 | · | 27.4 | · | · | – | – | 36.2 | – | 535nm interf DR=–
CCn1ncc(Cl)c1C(=O)NC(C)c1ccccc1 (stereo not given) | – | 21 | – | · | – | – | – | –
Cc1ccn2c(Nc3ccccc3C)c(-c3ccccn3)nc2c1 | – | 21 | – | 12 | – | – | 30 | – | 535nm interf DR=–
CC(=O)Nc1ccc(N2C(C(C)=O)=NN(c3ccccc3)C2c2cccs2)cc1 (stereo not given) | – | – | – | – | – | – | · | ·
CCN(C[C@H]1[C@@H](c2ccc(C3=CCCC3)cc2)[C@H](CO)N1Cc1ccccn1)S(=O)(=O)c1ccccc1[N+](=O)[O-] | · | – | · | · | – | – | · | ·
Cc1ccc(/C=N/NC(=O)CSc2nc3ccccc3c(=O)n2-c2ccccc2)s1 | – | 19.3 | – | – | – | – | – | –
COc1ccc(OC)c(CC(=O)Nc2ccc3c(c2)c(=O)n(C)n3Cc2cccc(C(F)(F)F)c2)c1 | · | – | · | · | – | – | · | ·
COc1cc(OC)cc(-c2nn[nH]n2)c1 | – | 20 | – | – | – | – | – | –
CCOc1cc(NC(=S)NCc2ccccc2)c(OCC)cc1NC(=O)C(C)C | – | 20 | – | – | – | – | 29 | – | 535nm interf DR=–
O=C(O)c1ccccc1C(=O)Nc1ccc(S(=O)(=O)NC2CCCCC2)cc1 | – | 20 | – | – | – | – | – | –
Cc1ccc2nc(-c3ccccn3)c(Nc3ccccc3C)n2c1 | – | 27 | – | 22 | – | – | 24 | –
COc1ccc(/C(C)=N/NC(=O)c2cccc(S(=O)(=O)N3CCCC3)c2)c(O)c1 | – | 35 | – | 33 | – | – | 24 | –
O=S1(=O)c2ccc(N3CCN(Cc4ccccc4F)CC3)cc2Oc2ccccc2CN1Cc1cn(Cc2cccc(C(F)(F)F)c2)nn1 | · | – | · | · | – | – | · | ·
COc1ccc(-c2ccc3c(n2)CCCN3Cc2ccccc2C(F)(F)F)cc1 | · | – | · | · | – | – | · | ·
CC(C)CNS(=O)(=O)c1ccc(CCC(=O)N2CCN(c3ccc(F)cc3)CC2)cc1 | – | – | – | – | – | – | · | ·
CC(CCc1ccccc1)NC(=O)c1ccc(-n2cncn2)c([N+](=O)[O-])c1 (stereo not given) | – | – | – | – | – | – | · | ·
Cc1ccc(C)c(S(=O)(=O)N2CCN(C(=O)[C@H](C)N3C(=O)C4CC=CCC4C3=O)CC2)c1 (stereo not given in full) | – | – | – | · | – | – | · | ·
O=C(Cc1ccccc1)N/N=C/c1cc(Br)cc(Br)c1O | – | – | – | – | – | – | · | ·
CCOC(=O)N1CCN(Cc2ccc(O)c3ncccc23)CC1 | – | – | – | – | – | – | · | ·
